PAFAH2 inh = PAFAH2 enzyme inhibitors, primary screen, biochemical, fluorescence polarization, human; Platelet-activating factor acetylhydrolase 2, cytoplasmic (Homo sapiens), Q99487; recombinant PAFAH2, FP-rhodamine activity probe; inhibition, % at 3.39 µM; actives 0.99% (n = 340,000); AID 492956, 2010;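 active = inhibition above the mean over all tested compounds plus 3 SD, cut at about 30% in these data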;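 also: inhibitors block probe labeling of enzyme so polarization drops; 0% = enzyme with DMSO and 100% = wells lacking PAFAH2 protein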
PAFAH1B2 inh = PAFAH1B2 enzyme inhibitors, primary screen, biochemical, fluorescence polarization, human; inhibition, % at 3.39 µM; actives 1.2% (n = 340,000); AID 492953, 2010; recombinant PAFAH1B2, FP-rhodamine activity probe; Platelet-activating factor acetylhydrolase IB subunit alpha2 (Homo sapiens), P68402;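 active = inhibition above the mean of all tested compounds plus 3 SD, cut at about 24% in these data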;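 also: 0% = enzyme with DMSO and 100% = wells lacking PAFAH1B2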
pPAFAH FP inh = pPAFAH enzyme inhibitors, primary screen, biochemical, fluorescence polarization, human | AID 463082, 2010 | Platelet-activating factor acetylhydrolase (Homo sapiens), Q13093 | actives 1.5% (n = 330,000) | inhibition, % at 3.39 µM | recombinant pPAFAH, FP-rhodamine probe fluorescence polarization;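 active = inhibition above the mean inhibition across the screen plus 3 SD, cut at about 25% in these data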;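 also: inhibitors block binding of the rhodamine activity-based probe so polarization drops; 0% = enzyme with DMSO and 100% = wells lacking pPAFAH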
Fam108B counter = mouse Fam108B serine hydrolase inhibitors, primary screen, counter-screen for RBBP9 inhibitor project, biochemical, fluorescence polarization. recombinant Fam108B, FP-Rh probe fluorescence polarization. AID 1947, 2009. inhibition, % at 9.51 µM. actives 0.33% (n = 300,000);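 active = inhibition above the screen mean inhibition plus 3 SD, computed separately per campaign, cut at about 18% in these data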;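 also: inhibitors lower polarization as less probe binds the enzyme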
PME-1 inh = PME-1 inhibitors via competitive probe labeling, primary screen, biochemical, fluorescence polarization, FP-Rh probe, HTS; Protein phosphatase methylesterase 1 (Homo sapiens), Q9Y570; recombinant PME-1; inhibition, % at 5.9 µM; actives 0.53% (n = 320,000); AID 2130, 2009;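 active = inhibition above the campaign mean of all compounds plus 3 SD, cut at about 26% in these data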;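 also: competitive labeling of PME-1 active site by serine hydrolase directed probe; 0% = PME-1 with DMSO and 100% = wells lacking PME-1 enzyme; inhibitors block probe labeling so polarization falls and inhibition rises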
Target sequence (Q9Y570 whole entry, looked up): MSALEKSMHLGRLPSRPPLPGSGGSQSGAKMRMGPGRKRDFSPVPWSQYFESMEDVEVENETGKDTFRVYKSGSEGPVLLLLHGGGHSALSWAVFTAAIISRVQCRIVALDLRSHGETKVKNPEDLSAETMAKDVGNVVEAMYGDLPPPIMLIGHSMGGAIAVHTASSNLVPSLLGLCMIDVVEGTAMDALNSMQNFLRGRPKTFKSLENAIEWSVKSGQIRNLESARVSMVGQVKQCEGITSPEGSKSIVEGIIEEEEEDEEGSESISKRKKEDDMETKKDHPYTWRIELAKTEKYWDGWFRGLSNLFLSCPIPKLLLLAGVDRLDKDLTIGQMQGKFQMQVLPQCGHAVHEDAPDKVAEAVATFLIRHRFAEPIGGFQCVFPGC
PAFAH1B3 FP inh = PAFAH1B3 enzyme inhibitors, primary screen, biochemical, fluorescence polarization, human; Platelet-activating factor acetylhydrolase IB subunit alpha1 (Homo sapiens), Q15102; recombinant PAFAH1B3, FP-rhodamine probe; inhibition, % at 3.39 µM; actives 0.28% (n = 340,000); AID 492972, 2010;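 active = inhibition above the screen-wide average of all tested compounds plus 3 SD, cut at about 25% in these data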;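 also: 0% = enzyme with DMSO only and 100% = wells lacking PAFAH1B3 protein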
Target sequence (Q15102 whole entry, looked up): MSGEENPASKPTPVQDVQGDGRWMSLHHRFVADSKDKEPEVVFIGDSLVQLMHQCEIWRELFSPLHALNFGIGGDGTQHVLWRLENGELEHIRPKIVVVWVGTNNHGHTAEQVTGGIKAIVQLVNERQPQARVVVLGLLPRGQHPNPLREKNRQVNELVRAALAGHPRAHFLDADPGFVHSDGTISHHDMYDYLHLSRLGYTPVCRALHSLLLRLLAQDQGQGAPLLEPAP
The depositor's hits bear a star; / = not tested or not shown; ! = a repeat was not active. Most compounds without a hit are left out; they make up all but 2.9% or so of the library.

SMILES	PAFAH2 inh	PAFAH1B2 inh	pPAFAH FP inh	Fam108B counter	PME-1 inh	PAFAH1B3 FP inh
O=C(NC(=S)Nc1ccc2[nH]c(=O)[nH]c2c1)c1cc(Br)ccc1Cl	-22.7	1.0	-0.4	-10.7	7.4	6.6
Cc1nc2nc[nH]n2c(=O)c1NC(=O)CC12CC3CC(CC(C3)C1)C2	35.5*!	25.1*	3.3	-1.3	-4.8	7.7
COc1ccc(Cl)cc1CNCCCSc1ncccn1	-4.0	-3.4	/	/	/	-6.2
Cc1ccc(-n2nnnc2SCCNS(=O)(=O)c2ccccc2)cc1C	6.5	-3.4	29.0*	2.2	7.1	5.9
CCCCN(C(C)=O)c1ccc2c(c1)C1CC2CCN1C(=O)OCc1ccccc1 (stereo not drawn)	4.2	6.5	/	/	/	9.4
O=C1NN(c2ccccc2)C(=O)/C1=C\c1ccc(-c2cc([N+](=O)[O-])ccc2O)o1	30.5*	12.9	/	/	/	32.9*
NC(=O)C1CCCN(S(=O)(=O)c2ccc(Br)cc2)C1 (stereo not drawn)	14.5	27.8*	0.9	-0.1	4.2	3.3
COc1ccc(NC(=O)CN(C)C(=O)CCSc2ccc(C)cc2)cc1	-2.5	14.3	1.5	3.5	1.5	6.5
CCC1CCCCN1CCCNC(=O)c1ccc(CS(=O)(=O)c2ccccc2C)o1 (stereo not drawn)	12.8	-0.9	0.6	-1.7	2.2	5.1
N/C(=N\OC(=O)C12CC3CC(CC(C3)C1)C2)c1ccccn1	19.8	24.1*	-0.7	-0.5	-0.6	7.3
CCCCN(CC)CCCNC(=O)c1cn(CC)c2ccc(S(=O)(=O)N3CCc4ccccc4C3)cc2c1=O	-1.2	4.3	-2.0	-1.3	35.6*	1.6
Cc1ccc(N2CC(C(=O)Nc3nnc(SCC(=O)NCC4CCCO4)s3)CC2=O)cc1 (stereo not drawn)	-1.5	2.7	-0.4	1.2	-0.1	3.4
COc1ccc(NS(=O)(=O)c2ccc(C(=O)NCC3(N4CCOCC4)CCCCC3)cc2)cc1	4.0	9.0	31.2*	/	/	1.9
C(=N\C(/N=C/c1ccco1)c1ccco1)/c1ccco1	5.7	0.5	13.0	4.2	4.8	13.8
C[C@H](CO)N1C[C@H](C)[C@@H](CN(C)S(=O)(=O)c2ccccc2)Oc2c(NC(=O)Nc3ccc(C(F)(F)F)cc3)cccc2C1=O	-28.9	25.7*	12.4	/	/	-10.8
O=S(=O)(/C=C/c1ccccc1)Nc1ccc(F)cc1	4.8	5.5	0.4	-1.0	7.2	11.7
COc1ccc(CCNC(=O)COC(=O)/C=C/c2ccc3c(c2)OCO3)cc1OC	6.0	1.9	-3.2	/	/	7.9
O=C(NCC(c1ccco1)N1CCCC1)c1ccc(S(=O)(=O)Nc2ccc(F)cc2)cc1 (stereo not drawn)	1.8	3.7	28.5*	/	-3.9	8.4
CN1CCN(CC/C=C2/c3ccccc3Sc3ccc(S(=O)(=O)N(C)C)cc32)CC1	10.1	0.3	24.9*	3.8	-0.3	5.9
CC(=O)c1cccc(NC(=O)Nc2cc3sccc3n2C)c1	/	/	20.1	-3.8	7.5	/
Cc1ccc(S(=O)(=O)N2CC(O)C[C@H]2C(=O)OCC(=O)Nc2ccc(N3CCCCC3)cc2)cc1C (stereo partly drawn)	9.0	0.7	24.8*	8.3	5.3	2.8
CCN(CC)C(=O)Cc1c(OC)ccc2cc(Br)ccc12	5.1	9.9	3.3	-1.7	-4.0	11.3
COc1cccc(NC(=O)NC2CCCCC2C)c1 (stereo not drawn)	-3.9	0.1	-3.5	-1.4	0.5	13.8
CCOC(=O)C[N+]1(C)CCN(C(C)=O)CC1	-4.0	7.1	2.6	-0.5	1.5	3.9
COc1ccc(S(=O)(=O)N2CCCCCC2)cc1NC(=O)Cc1cc(OC)c(OC)c(OC)c1	2.7	6.1	4.1	2.8	57.5*	9.4
SMILES	PAFAH2 inh	PAFAH1B2 inh	pPAFAH FP inh	Fam108B counter	PME-1 inh	PAFAH1B3 FP inh
Cc1ccc(S(=O)(=O)N2CCC(=O)N(C(CO)Cc3ccccc3)CC2)cc1 (stereo not drawn)	1.1	24.4*	-0.3	1.3	-2.1	4.3
COc1ccc(CNC(=O)COC(=O)c2ccc3ncsc3c2)cc1OC	1.7	4.4	3.1	/	4.5	-1.1
Cc1cc(C=C2C(=O)CCCC2=O)c(C)n1-c1ccccc1	1.4	4.6	13.0	4.7	4.1	18.0
O=C1C(O)=C(O)C(=O)c2ccccc21	14.6	3.2	9.7	11.7	11.0	29.9*
C=CCn1c(-c2cccc(S(=O)(=O)N3CCOCC3)c2)n[nH]c1=S	-0.6	-0.3	/	/	/	1.2
CCCNC(=O)C1CC(=O)N(c2ccc(OCc3ccc(Cl)cc3)cc2)C1 (stereo not drawn)	-3.2	29.8*	9.2	0.2	1.8	0.4
CCCC[C@@H]1C=C(C(=O)O)[C@H](c2ccc(Cl)c(Cl)c2)N1S(=O)(=O)c1ccc(C)cc1	2.2	25.9*	-1.4	/	/	8.9
Cc1ccc2[nH]c(O)c(N=NC(=O)C3CC3c3ccccc3)c2c1Br (stereo not drawn)	-0.3	0.3	1.5	-5.2	-9.1	6.2
CCN1CCN(CCCNC(=O)CCC(=O)N2CC(C)Oc3ccc(C)cc32)CC1 (stereo not drawn)	0.2	2.3	-1.0	-1.0	-7.1	7.6
O=c1[nH]c(=O)c2nc3c4ccccc4c4ccccc4c3nc2[nH]1	17.3	-3.2	1.2	-5.1	-7.4	9.1
NC(=O)[C@@H]1CCCN1C(=O)c1cc(COc2ccc(F)cc2F)on1	-1.4	1.7	4.2	-0.5	0.9	0.1
N#Cc1ccsc1NC(=O)CSc1nnc(-c2ccccc2)o1	6.8	0.2	34.1*	5.0	-1.8	1.7
O=C1CS/C(=C\S(=O)(=O)c2ccc(Cl)cc2)N1	1.4	24.8*	4.2	0.4	-1.4	-3.0
COC(=O)c1cc(NC(=O)c2cccc(C(F)(F)F)c2)c(=O)oc1C/C=N/OCc1cccc(Cl)c1Cl	-19.3	-2.3	27.2*	-10.0	-13.5	-3.4
COCC(=O)Nc1cccc(Br)c1	-0.1	1.0	1.9	-1.0	0.7	2.0
